High-throughput results (PubChem BioAssay)
Pyk2 oligo antag – Pyk2 (human) oligomerization antagonism; 0.83% of 99,000 active; z-score (the deposit names both 25 µM and 10 µM); Q14289; Q293 cells, Pyk2 FERM NanoBiT luminescence; stronger effect = lower value;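 active = Z-score of -3 or lower, scaled per plate to the spread of control and sample wells; inactive = z-score above -3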;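 also: negative z-score means lost luminescence so less FERM oligomerization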
CYP2C9 inhib – blocks human cytochrome P450 2C9 | CYP2C9 Supersomes, luciferin-H conversion, luminescence | P11712 | 20% of 96,000 active | AID 777 | inhibition, % at 5 µM;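 active = blocking of liver enzyme CYP2C9 beyond about 50% at 5 µM, limit read from the data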
Target sequence (P11712 whole entry, looked up): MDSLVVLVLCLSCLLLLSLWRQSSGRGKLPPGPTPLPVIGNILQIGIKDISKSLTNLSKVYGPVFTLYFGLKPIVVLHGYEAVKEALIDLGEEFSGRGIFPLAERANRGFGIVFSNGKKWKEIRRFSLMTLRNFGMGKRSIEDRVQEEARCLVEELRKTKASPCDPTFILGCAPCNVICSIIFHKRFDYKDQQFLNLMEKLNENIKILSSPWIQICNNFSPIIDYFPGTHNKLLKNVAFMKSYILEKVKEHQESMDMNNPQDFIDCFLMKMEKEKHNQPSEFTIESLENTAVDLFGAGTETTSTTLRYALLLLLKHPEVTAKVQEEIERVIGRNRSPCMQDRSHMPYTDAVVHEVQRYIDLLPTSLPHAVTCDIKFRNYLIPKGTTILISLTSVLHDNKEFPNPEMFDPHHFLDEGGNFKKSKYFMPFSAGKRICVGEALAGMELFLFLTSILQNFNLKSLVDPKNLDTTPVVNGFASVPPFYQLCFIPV
CYP2C19 activ – increases human CYP2C19 enzyme activity; recombinant CYP2C19, luciferin-H EGE luminescence; stronger effect = higher value; 0 = fully inhibited enzyme, 1 = untreated enzyme; P33261; activation factor at 5 µM; 96,000 tested, under 10 active;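 active = activation factor of at least 2 at 5 µM in the primary screen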;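 also: 0 = wells with 2.5 mM tranylcypromine and 1 = vehicle-only wells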
CYP2C19 inhib – blocks human cytochrome P450 2C19 | 21% of 96,000 active | P33261 | CYP2C19 Supersomes, luciferin-H EGE luminescence, 30 min | inhibition, % at 5 µM;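 active = CYP2C19 inhibition above a set limit at 5 µM in the primary screen, cut at about 50% in these data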;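 also: plate controls were negative control wells for no effect and 2.5 mM tranylcypromine positive control for full effect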
CYP2C9 act – increases human cytochrome P450 2C9 activity; P11712; recombinant CYP2C9, luciferin-H conversion, luminescence; stronger effect = higher value; factor 1 = untreated enzyme, 0 = blocked; activation factor at 5 µM; 1.4% of 96,000 active;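 active = activation factor of 2 or more for CYP2C9 at a 5 µM dose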;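 also: 0 = sulfaphenazole-blocked wells and 1 = vehicle-only wells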
Starred values were filed as active, the others as inactive; · = no result given. A selection: hits, their analogues and other compounds. The true share with any hit is near 28%.

SMILES	Pyk2 oligo antag	CYP2C9 inhib	CYP2C19 activ	CYP2C19 inhib	CYP2C9 act
COc1ccccc1OCc1ccc(C(=O)NC(C)(C)C)o1	0.28	5.9	0.8	15.6	0.9
Cc1ccc(-c2nn(-c3ccccc3)c3[nH]c(=O)c(CNCc4ccccc4)cc23)cc1	-0.06	·	·	·	·
COc1cccc(-c2ccc(C#N)c(SCC(=O)NCCc3cccc(Cl)c3)n2)c1	0.27	64.0*	0.2	82.5*	0.4
CC(C)(C)NC(=O)CN(C(=O)C1CSC(=O)C1)c1ccc2c(c1)OCCO2 (stereo not drawn)	-0.74	-23.0	1.1	-7.4	1.2
c1ccc(-c2ccc(-c3cn4c(n3)CCC4)cc2)cc1	-0.58	-4.2	0.9	10.4	1
Cc1ccc2ccccc2c1Cn1c(-n2ccnc2)nc2c1c(=O)n(C)c(=O)n2C	0.09	46.7	0.4	58.0*	0.5
Cc1noc(C)c1COC(=O)c1ccccc1Oc1ccccc1	-0.22	89.2*	0	96.3*	0.1
CC(C)NC(=O)c1c2c(nc3ccccc13)CCCC2	0.62	·	·	·	·
CNC(=O)C1C2C=CC3(O2)C1C(=O)N(C1CC1)C3C(=O)NCc1ccc(OC)cc1 (stereo not drawn)	0.07	-26.0	1.2	-16.0	1.3
COC(=O)c1cc2c(cc1Cl)SC(=NCCCN1CCOCC1)NS2(=O)=O	-0.34	-79.5	0.7	29.0	1.8
O=C(NCc1ccco1)C1CC(=O)N(c2ccc(F)cc2)C1 (stereo not drawn)	-0.61	-21.3	1	-0.3	1.2
CCC1(C)Cc2c(sc3nnn(Cc4ccccc4Cl)c(=O)c23)CO1 (stereo not drawn)	-0.22	75.6*	0.6	42.3	0.2
Cc1ccccc1CNC(=O)c1ccccc1	0.31	10.7	0.4	57.4*	0.9
Cc1ccc(S(=O)(=O)N2CCN(C(=O)N3CCOCC3)C2C)cc1 (stereo not drawn)	-0.31	-27.6	0.8	22.6	1.3
Cc1ccc(NC(=O)C2CCCN(S(=O)(=O)c3cnc[nH]3)C2)c(Br)c1 (stereo not drawn)	·	95.0*	0.1	92.9*	0.1
COc1ccc(/C=N/n2cncn2)cc1COc1ccc(NC(C)=O)cc1	0.88	68.9*	0.4	61.1*	0.3
Cc1cc(C)n(CC(O)Cn2c3ccccc3c3ccccc32)n1 (stereo not drawn)	-2.44	61.1*	0.2	81.7*	0.4
Cc1ccccc1Cn1nnc(C(=O)Nc2cccc(C)c2C)c1N	-1.48	-35.4	0.5	54.3*	1.4
Cc1ccccc1C(=O)Nc1nc(=S)ss1	0.91	81.3*	1	0.2	0.2
O=C(CCNS(=O)(=O)c1ccc2c(c1)CCC(=O)N2)Nc1ccc2c(c1)OCCO2	-0.04	11.0	1.1	-12.8	0.9
Cc1ccc2[nH]c(=O)c3cc(C(=O)N4CCN(C(=O)c5ccco5)CC4)sc3c2c1	·	10.3	1	-3.0	0.9
COc1cc([N+](=O)[O-])cc(CN2CCCCC2)c1O	-1.56	9.1	1	-0.3	0.9
COc1ccc(-n2c(SCC(=O)Nc3nccs3)nc3c(c2=O)SC(C)C3)cc1 (stereo not drawn)	·	24.7	1.1	-14.4	0.8
CCc1cccc2cc3c(N)c(C(=O)Nc4ccc(S(=O)(=O)N5CCCC5)cc4)sc3nc12	0.47	·	·	·	·
COc1ccc(CNC(=O)Cn2c(=O)oc3ccccc32)cc1OC	0.6	-9.3	0.8	19.4	1.1
SMILES	Pyk2 oligo antag	CYP2C9 inhib	CYP2C19 activ	CYP2C19 inhib	CYP2C9 act
N#CC(c1ccc(Cl)cc1)c1ccc2c(C(F)(F)F)cc(C(F)(F)F)nc2n1 (stereo not drawn)	-2.51	75.9*	0.2	77.1*	0.2
Cc1cc(C)nc(SCc2nnc(SCC(=O)N3CCCc4ccccc43)o2)n1	0.51	6.3	0.2	80.2*	0.9
COc1ccc(C/C(O)=C(\C#N)c2nc3ccccc3[nH]2)cc1OC	1.67	50.5*	1	-3.2	0.5
Cc1nnc(C)c2c(C)n(Cc3ccc4c(c3)OCO4)c(C)c12	-0.4	17.9	0.6	39.8	0.8
CCOC(=O)C1=C(c2ccccc2)N(C)C(=O)NC1c1ccc(O)c(OC)c1 (stereo not drawn)	-0.9	43.8	0.3	69.4*	0.6
CCOC(=O)Cc1csc(NC(=O)CCCN2C(=O)c3ccccc3C2=O)n1	1.07	52.8*	0.9	13.3	0.5
CC12CC(NC(=O)N1c1ccc(C(=O)N3CCN(c4ccccn4)CC3)cc1)c1ccccc1O2 (stereo not drawn)	·	6.3	0.9	7.6	0.9
Nc1[nH]ncc1C(=O)Nc1cccc(C(F)(F)F)c1	0.11	10.2	0.8	19.0	0.9
Cc1cccc(NC(=S)c2nc3ccccc3s2)c1	-0.09	32.3	0.8	21.0	0.7
COc1nn(CC(=O)N2N=C(C(F)F)CC2(O)C(F)F)cc1[N+](=O)[O-] (stereo not drawn)	-0.47	·	·	·	·
Cc1ccc(Cl)cc1N1CCN(C(=O)c2ccc(NS(=O)(=O)c3c(C)noc3C)cc2)CC1	0.66	99.5*	0.9	14.6	0
O=C(CCc1ccccc1)Nc1ccccc1C(=O)NCc1ccco1	-0.32	·	·	·	·
O=S(=O)(NCCCc1ccccc1)c1ccccc1	0.15	69.6*	0	97.8*	0.3
N#Cc1c(NC(=O)CSc2nnc(-c3ccncc3)n2CC2CCCO2)sc2c1CCCC2 (stereo not drawn)	0.21	86.7*	0.3	69.1*	0.1
COc1ccc(-n2c(Cn3c(=O)sc4ccccc43)nnc2SCC(=O)N2CCCC2)cc1	·	27.9	1	-3.9	0.7
O=C(Cn1nnc(-c2cccc(C(F)(F)F)c2)n1)N1CCOCC1	0.2	-229.9	1	-0.8	3.3*
CNC(=S)N(Cc1ccc(OC)cc1)C1CC(=O)N(c2ccc(OC)cc2)C1=O (stereo not drawn)	-0.41	·	·	·	·
CC(C(=O)NCc1ccc2c(c1)OCO2)N1c2cccc3cccc(c23)S1(=O)=O (stereo not drawn)	-0.65	-166.2	0.2	82.2*	2.7*
Cc1ccc(NC(=O)CSc2ncc(-c3ccccc3)n2C(=O)c2ccccc2)cc1	-1.27	58.7*	0.3	69.3*	0.4
Cc1c(N2C(=O)CS/C2=N\N=C\c2ccc(Br)cc2)c(=O)n(-c2ccccc2)n1C	0.24	-3.0	1	1.1	1
Cn1c(CSCc2ccc(F)cc2)nnc1SCC(=O)N1CCN(c2ccccc2)CC1	1.92	5.3	1	-1.7	0.9
CC1=C(C(N)=O)C(c2ccccc2)n2nc(-c3cccc(C)c3)nc2N1 (stereo not drawn)	·	-3.8	0.5	50.3*	1
CCn1ncc(Cl)c1C(=O)Nc1ccncc1	0.35	93.3*	0	96.2*	0.1
COC(=O)c1c(-c2cccc(C)c2)csc1N	0.49	-13.9	0.8	18.5	1.1
Cc1ccccc1S(=O)(=O)Cc1ccc(C(=O)O)o1	0.36	-12.7	1.2	-16.3	1.1
CC(=O)c1cccc(NS(=O)(=O)c2cc(OCC(N)=O)c(C)cc2Cl)c1	0.29	27.6	0.9	13.3	0.7
COc1ccc(C2CC2/C(C)=N/OC(=O)c2cccs2)cc1 (stereo not drawn)	1.42	75.0*	0.4	62.2*	0.3
COc1cccc(Nc2ncnc3c2cnn3C)c1	0.34	-11.8	1	1.9	1.1
